Laboratory results as given in PubChem BioAssay AID1159580 (chemical genetic matrix, 2015).
Out of some 5,500 compounds screened, about 2,000 (36%) were called active. About 18% were inconclusive and are not listed. No stated cut-off is given here; in the data, active means normalized growth mostly below about 0.91 (no sharp cut-off); inconclusive means no clear call, values can overlap the other calls; inactive means mostly above about 0.92. The list shows a part of the results.

Experiment: chemical genetic growth profiling, strain panel (AID 1159580);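 further: tested at 20 µM; growth read once vehicle control cultures reached saturation at 30 °C; 1 = growth at the plate median or of vehicle wells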
Details: growth OD
[1] = S. cerevisiae deletion strains, locus YAL013W, strain DEP1, stronger effect = lower value
[2] = S. cerevisiae deletion strains, locus YBR229C, strain ROT2, stronger effect = lower value
[3] = S. cerevisiae deletion strains, locus YDL101C, strain DUN1, stronger effect = lower value
[4] = S. cerevisiae deletion strains, locus YDL134C, strain PPH21, stronger effect = lower value
[5] = S. cerevisiae deletion strains, locus YDR150W, strain NUM1, stronger effect = lower value
[6] = S. cerevisiae deletion strains, locus YEL061C, strain CIN8, stronger effect = lower value
[7] = S. cerevisiae deletion strains, locus YGR078C, strain PAC10, stronger effect = lower value
[8] = S. cerevisiae deletion strains, locus YHR030C, strain SLT2, stronger effect = lower value
[9] = S. cerevisiae deletion strains, locus YHR087W, strain rtc3, stronger effect = lower value
[10] = S. cerevisiae deletion strains, locus YJR043C, strain POL32, stronger effect = lower value
[11] = S. cerevisiae deletion strains, locus YJR075W, strain HOC1, stronger effect = lower value
[12] = S. cerevisiae deletion strains, locus YKL190W, strain CNB1, stronger effect = lower value
[13] = S. cerevisiae deletion strains, locus YLR039C, strain RIC1, stronger effect = lower value
[14] = S. cerevisiae deletion strains, locus YLR058C, strain SHM2 (second series), stronger effect = lower value
[15] = S. cerevisiae deletion strains, locus YLR085C, strain ARP6, stronger effect = lower value
[16] = S. cerevisiae deletion strains, locus YLR262C, strain YPT6, stronger effect = lower value
[17] = S. cerevisiae deletion strains, locus YML094W, strain GIM5, stronger effect = lower value
[18] = S. cerevisiae deletion strains, locus YMR219W, strain ESC1, stronger effect = lower value
[19] = S. cerevisiae deletion strains, locus YMR263W, strain SAP30, stronger effect = lower value
[20] = S. cerevisiae deletion strains, locus YNL153C, strain GIM3, stronger effect = lower value
[21] = S. cerevisiae deletion strains, locus YNL298W, strain CLA4 (second series), stronger effect = lower value
[22] = S. cerevisiae deletion strains, locus YNL322C, strain KRE1, stronger effect = lower value
[23] = S. cerevisiae deletion strains, locus YNR030W, strain Alg12, stronger effect = lower value
[24] = S. cerevisiae deletion strains, locus YPL055C, strain LGE1, stronger effect = lower value
[25] = S. cerevisiae deletion strains, locus YPL241C, strain CIN2, stronger effect = lower value
[26] = S. cerevisiae deletion strains, locus YPR135W, strain CTF4, stronger effect = lower value
[27] = S. cerevisiae deletion strains, locus YJL187C, strain SWE1, stronger effect = lower value
[28] = S. cerevisiae deletion strains, locus YNL128W, strain TEP1, stronger effect = lower value
[29] = S. cerevisiae deletion strains, locus YOL006C, strain TOP1, stronger effect = lower value
[30] = S. cerevisiae strains, strain wild type, stronger effect = lower value
[31] = S. cerevisiae deletion strains, locus YCL061C, strain MRC1, stronger effect = lower value

Measured: normalized growth

CCOC(=O)c1c(SC)[nH]c2c(C(F)(F)F)cccc2c1=O
inactive: [1] 0.996 | [2] 0.991 | [3] 0.99 | [4] 0.959 | [5] 0.939 | [6] 1.02 | [7] 0.998 | S. cerevisiae deletion strains, locus YGR229C, strain SMI1, stronger effect = lower value 0.989 | [8] 0.975 | [9] 0.975 | [10] 0.982 | [11] 0.992 | [12] 1 | [13] 0.917 | [14] 1 | [15] 0.977 | [16] 0.997 | [17] 0.986 | [18] 1 | [19] 1.03 | [20] 0.986 | [21] 1.01 | [22] 1 | [23] 0.977 | [24] 0.936 | [25] 0.982 | [26] 0.927

N/C(CSc1ccc(Cl)cc1)=N/OC(=O)c1ccc(C(F)(F)F)cc1
inactive: S. cerevisiae deletion strains, locus YDL214C, strain PRR2, stronger effect = lower value 0.798 | S. cerevisiae deletion strains, locus YDR052C, strain DBF4, stronger effect = lower value 0.912 | S. cerevisiae deletion strains, locus YDR477W, strain SNF1, stronger effect = lower value 0.798 | S. cerevisiae deletion strains, locus YER123W, strain YCK3, stronger effect = lower value 0.774 | S. cerevisiae deletion strains, locus YER133W, strain GLC7, stronger effect = lower value 0.853 | S. cerevisiae deletion strains, locus YFR003C, strain YPI1, stronger effect = lower value 0.908 | S. cerevisiae deletion strains, locus YGR040W, strain KSS1, stronger effect = lower value 0.816 | S. cerevisiae deletion strains, locus YGR052W, strain FMP48, stronger effect = lower value 0.838 | S. cerevisiae deletion strains, locus YGR092W, strain DBF2, stronger effect = lower value 0.805 | S. cerevisiae deletion strains, locus YHR079C, strain IRE1, stronger effect = lower value 0.739 | S. cerevisiae deletion strains, locus YHR082C, strain KSP1, stronger effect = lower value 0.788 | S. cerevisiae deletion strains, locus YHR205W, strain SCH9, stronger effect = lower value 0.604 | S. cerevisiae deletion strains, locus YJL095W, strain BCK1, stronger effect = lower value 0.7 | S. cerevisiae deletion strains, locus YJL128C, strain PBS2, stronger effect = lower value 0.889 | S. cerevisiae deletion strains, locus YJL157C, strain FAR1, stronger effect = lower value 0.826 | S. cerevisiae deletion strains, locus YJR066W, strain TOR1 (second series), stronger effect = lower value 0.687 | S. cerevisiae deletion strains, locus YJR066W, strain TOR1, stronger effect = lower value 0.651 | S. cerevisiae deletion strains, locus YKL048C, strain ELM1, stronger effect = lower value 0.953 | S. cerevisiae deletion strains, locus YKL067W, strain YNK1, stronger effect = lower value 0.826 | S. cerevisiae deletion strains, locus YKL101W, strain HSL1, stronger effect = lower value 0.863 | S. cerevisiae deletion strains, locus YKL203C, strain TOR2, stronger effect = lower value 0.859 | S. cerevisiae deletion strains, locus YLR133W, strain CKI1, stronger effect = lower value 0.822 | S. cerevisiae deletion strains, locus YLR403W, strain SFP1, stronger effect = lower value 0.761 | S. cerevisiae deletion strains, locus YML070W, strain DAK1, stronger effect = lower value 0.852 | S. cerevisiae deletion strains, locus YMR205C, strain PFK2 (second series), stronger effect = lower value 0.836 | S. cerevisiae deletion strains, locus YNL020C, strain ARK1, stronger effect = lower value 0.836 | S. cerevisiae deletion strains, locus YNL161W, strain CBK1, stronger effect = lower value 0.9 | S. cerevisiae deletion strains, locus YNL183C, strain NPR1, stronger effect = lower value 0.82 | S. cerevisiae deletion strains, locus YNL307C, strain MCK1 (second series), stronger effect = lower value 0.786 | S. cerevisiae deletion strains, locus YOL136C, strain PFK27, stronger effect = lower value 0.852 | S. cerevisiae deletion strains, locus YOR061W, strain CKA2, stronger effect = lower value 0.803 | S. cerevisiae deletion strains, locus YOR119C, strain RIO1, stronger effect = lower value 0.845 | S. cerevisiae deletion strains, locus YOR231W, strain MKK1, stronger effect = lower value 0.791 | S. cerevisiae deletion strains, locus YPL031C, strain PHO85, stronger effect = lower value 0.807 | S. cerevisiae deletion strains, locus YPL153C, strain RAD53, stronger effect = lower value 0.811 | S. cerevisiae deletion strains, locus YPL204W, strain HRR25, stronger effect = lower value 0.786
active: S. cerevisiae deletion strains, locus YAR019C, strain CDC15, stronger effect = lower value 0.853 | S. cerevisiae deletion strains, locus YBL105C, strain PKC1, stronger effect = lower value 0.895 | S. cerevisiae deletion strains, locus YBR135W, strain CKS1, stronger effect = lower value 0.89 | S. cerevisiae deletion strains, locus YBR136W, strain MEC1, stronger effect = lower value 0.889 | S. cerevisiae deletion strains, locus YBR160W, strain CDC28, stronger effect = lower value 0.874 | S. cerevisiae deletion strains, locus YDL017W, strain CDC7, stronger effect = lower value 0.893 | S. cerevisiae deletion strains, locus YDL028C, strain MPS1, stronger effect = lower value 0.847 | [3] 0.867 | S. cerevisiae deletion strains, locus YDL108W, strain KIN28, stronger effect = lower value 0.881 | S. cerevisiae deletion strains, locus YDL132W, strain cdc53, stronger effect = lower value 0.886 | S. cerevisiae deletion strains, locus YDR054C, strain cdc34, stronger effect = lower value 0.87 | S. cerevisiae deletion strains, locus YDR226W, strain ADK1, stronger effect = lower value 0.867 | S. cerevisiae deletion strains, locus YFL009W, strain cdc4, stronger effect = lower value 0.841 | S. cerevisiae deletion strains, locus YFL029C, strain CAK1, stronger effect = lower value 0.853 | S. cerevisiae deletion strains, locus YFR019W, strain FAB1, stronger effect = lower value 0.766 | S. cerevisiae deletion strains, locus YFR028C, strain CDC14, stronger effect = lower value 0.86 | [8] 0.422 | S. cerevisiae deletion strains, locus YIL147C, strain SLN1, stronger effect = lower value 0.876 | S. cerevisiae deletion strains, locus YJR016C, strain ILV3, stronger effect = lower value 0.889 | S. cerevisiae deletion strains, locus YKL193C, strain SDS22, stronger effect = lower value 0.885 | S. cerevisiae deletion strains, locus YLR113W, strain HOG1, stronger effect = lower value 0.619 | S. cerevisiae deletion strains, locus YMR001C, strain CDC5, stronger effect = lower value 0.866 | S. cerevisiae deletion strains, locus YMR277W, strain FCP1, stronger effect = lower value 0.855 | S. cerevisiae deletion strains, locus YNL006W, strain LST8, stronger effect = lower value 0.892 | S. cerevisiae deletion strains, locus YNL207W, strain RIO2, stronger effect = lower value 0.874 | S. cerevisiae deletion strains, locus YNL222W, strain SSU72, stronger effect = lower value 0.872 | S. cerevisiae deletion strains, locus YOL078W, strain AVO1, stronger effect = lower value 0.877 | S. cerevisiae deletion strains, locus YOR329C, strain SCD5, stronger effect = lower value 0.9 | S. cerevisiae deletion strains, locus YPL209C, strain IPL1, stronger effect = lower value 0.892 | S. cerevisiae deletion strains, locus YPL256C, strain CLN2, stronger effect = lower value 0.647 | S. cerevisiae deletion strains, locus YPR025C, strain CCL1, stronger effect = lower value 0.886 | S. cerevisiae deletion strains, locus YPR106W, strain ISR1, stronger effect = lower value 0.875 | S. cerevisiae deletion strains, locus YPR111W, strain DBF20, stronger effect = lower value 0.855 | S. cerevisiae deletion strains, strain NNK1, stronger effect = lower value 0.862 | S. cerevisiae deletion strains, strain TSCII, stronger effect = lower value 0.85

COC(=O)c1cn(Cc2ccc(C(F)(F)F)cc2)cc(F)c1=O
inactive: [1] 1.02 | [2] 0.996 | [3] 0.996 | [5] 0.923 | [6] 0.998 | [7] 1 | [8] 1.08 | [9] 1 | [27] 1.04 | [10] 0.99 | [11] 1 | [13] 1.02 | [14] 0.996 | [15] 1.09 | [16] 1.04 | [17] 1.03 | [18] 1 | [19] 0.931 | [28] 1.01 | [20] 0.988 | [21] 1.02 | [22] 1.01 | [23] 1.02 | [29] 1.04 | [24] 0.921 | [25] 1.01 | [26] 1.05 | [30] 1.02

Cc1onc(-c2c(Cl)cccc2Cl)c1C(=O)N1CCN(c2ncccc2C(F)(F)F)CC1
inactive: [1] 1.01 | [2] 1 | [3] 1.03 | [4] 0.988 | [5] 0.997 | [6] 1.03 | [7] 1 | [8] 0.908 | [9] 1 | [27] 0.992 | [10] 0.966 | [11] 0.999 | [12] 1 | [13] 0.99 | [14] 0.983 | [15] 0.921 | [16] 0.964 | [17] 1.11 | [18] 0.991 | [19] 0.977 | [28] 1 | [20] 1 | [21] 0.997 | [22] 0.994 | [23] 0.966 | [29] 0.934 | [24] 1.06 | [25] 0.99 | [26] 1.08 | [30] 0.972

N/C(=N/OS(=O)(=O)c1ccc(Cl)cc1)c1ccc(C(F)(F)F)cc1
inactive: [1] 0.957 | [2] 0.978 | [31] 0.946 | [3] 0.958 | [4] 0.978 | [5] 0.96 | [6] 0.997 | [7] 0.971 | [8] 0.915 | [9] 1.01 | [10] 0.97 | [11] 0.955 | [12] 0.981 | [13] 0.969 | [14] 0.976 | [15] 0.968 | [16] 0.999 | [17] 0.985 | [18] 0.99 | [19] 0.991 | [20] 0.976 | [21] 0.943 | [22] 0.967 | [23] 0.971 | [29] 0.897 | [24] 1.02 | [25] 0.965 | [26] 0.847 | [30] 0.973

CC(C)(C)C(=O)N1CCN(c2ncccc2C(F)(F)F)CC1
inactive: [1] 0.988 | [2] 0.983 | [31] 0.998 | [3] 0.977 | [4] 0.967 | [5] 0.983 | [6] 0.96 | [7] 0.979 | [8] 0.853 | [9] 0.973 | [10] 0.997 | [11] 0.983 | [13] 0.914 | [14] 0.989 | [15] 0.941 | [16] 0.865 | [17] 0.939 | [18] 0.99 | [19] 1.02 | [20] 0.992 | [21] 0.966 | [22] 0.974 | [23] 0.963 | [29] 0.871 | [24] 0.959 | [25] 0.999 | [26] 0.787
